# The entries come from a sample that favours hits as a whole.
# Tg IFNy HTS = T. gondii growth inhibition with IFN-gamma, primary screen, cell-based. Toxoplasma gondii growth in IFN-gamma-treated host cells; active compounds read low. activity change, negative = inhibition, % (test concentration not listed). 69,000 tested, 3.8% active; in the data active means activity change below about -70%, passing the limit was not always enough;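 further: host cells are HeLa cells infected with Toxoplasma gondii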
# Numbers without * were called inactive; i = inactive; ! = not active in a repeat.
SMILES,Tg IFNy HTS
O=C(Cn1ncc2c(N3CCN(c4ccccn4)CC3)ncnc21)NCc1cccnc1,11
COc1c(F)cc(C2CC(=O)Nc3c2c(C(C)C)nn3C)cc1Cl (configuration not stated),4
COc1cccc2c1C(=O)c1c(O)c3c(c(O)c1C2=O)C[C@@](O)(C(C)=O)C[C@@H]3O[C@H]1C[C@H](N)[C@H](O)[C@H](C)O1,-72*!
CO[C@H]1CN(C)C(=O)c2cc(NC(=O)c3nc4ccccc4s3)ccc2OC[C@@H](C)NC[C@@H]1C,-69
Cc1ccc2cc(C)c3nn(CCNC(=O)C4CSC(c5ccncc5)=N4)c(=O)n3c2c1 (configuration not stated),-110*
CCn1c(CN2C[C@@H]3CC[C@@](O)(c4cnc(OC)nc4OC)[C@@H]3C2)nc2ccccc21,-85*
CC(C)(C)c1ccc(S(=O)(=O)Nc2ccc(C34CC5CC(CC(C5)C3)C4)cc2)cc1,-96*
CO[C@@H](C(=O)Nc1cc2c(C)cc(=O)oc2cc1C)c1ccccc1,0
O=C(Cc1ccc2c(c1)CCC2)NCCN1CCC(O)(c2ccc(F)cc2)CC1,-76*
CS(=O)c1ccc(-c2nc(-c3ccc(F)cc3)c(-c3ccncc3)[nH]2)cc1 (configuration not stated),-90*
CCOC[C@H]1CCC2C(CCN2C(=O)c2ccc3c(c2)OCO3)O1 (some centres not stated),-3
COc1ccc(-c2nc(Cn3nnc(-c4nc(-c5ccccc5)no4)c3C)c(C)o2)cc1,-58
O=C(O)CSc1cc(-c2ccccc2)nc(SCC(=O)O)n1,18
COc1ccc2c(c1)OCC(Cc1ccc(O)c(OC)c1)C2=O (configuration not stated),2
Cc1ccccc1-c1ccc([C@@H]2[C@@H](CO)N3CCCCN(S(=O)(=O)Cc4ccccc4)C[C@H]23)cc1,-60
CCCCN(CC)CCNC(=O)C1=C(C)C(=O)OC12CCN(S(=O)(=O)CC)CC2,25
C[C@@H](Oc1ccc2[nH]nc(/C=C/c3cnn(CCO)c3)c2c1)c1c(Cl)cncc1Cl,-75*
COCCOC(=O)C1=C(C)NC(C)=C(C(=O)OC(C)C)C1c1cccc([N+](=O)[O-])c1 (configuration not stated),7
Cc1cnn(Cc2nc(-c3ccc(NC(=O)c4c(F)cccc4Cl)cc3)oc2C)c1,-54
COc1ccccc1C(=O)N1C[C@H]2[C@@H](c3ccccc31)[C@H](CO)N2C(=O)Cc1ccccc1,-4
O=C(c1cccc(Cn2cccn2)c1)N1CCC(Nc2ncccn2)CC1,6
Fc1ccc(/C=C/CN2CCCC(OCc3cccnc3)C2)cc1 (configuration not stated),0
C[C@@H]1CN([C@@H](C)CO)C(=O)c2cc(NS(=O)(=O)c3ccc(Cl)cc3)ccc2O[C@@H](C)CCCCO[C@H]1CN(C)Cc1ccncc1,-12
Cc1c(S(=O)(=O)N2C3CCC2CC(O)(c2ccc4c(c2)OCO4)C3)cnn1C (configuration not stated),4
CCc1ccc2c(C3CN(C(C)=O)C3)ncn2c1,125
SMILES,Tg IFNy HTS
Cc1ccc(N2CC3(CCN(C(=O)Nc4ccc(F)cc4)C3)CC2=O)cc1 (configuration not stated),-11
CSc1ccc(C2c3[nH]c4ccccc4c3CCN2C(=O)c2ccc(N(C)C)cc2)cc1 (configuration not stated),-53
CCCN1CCN(C(=O)c2nc(-c3ccc(C)cc3)n3c2CCCCC3)CC1,240
C/C=C/c1ccc(C2[C@@H]3CN(C(=O)NC4CCCCC4)C[C@H]2N3)cc1 (some centres not stated),-22
CN(Cc1nc(N2CCCC2)ncc1-c1ccccn1)C(=O)CC1CCS(=O)(=O)C1 (configuration not stated),29
CNC(=O)c1ccccc1Sc1ccc2c(/C=C/c3ccccn3)n[nH]c2c1,-75*!
O=C(NC(c1ccccn1)C(F)(F)F)c1cn(-c2ccccc2)nn1 (configuration not stated),5
O=C(Cc1ccc2c(c1)OCO2)N1CCC(c2nc(-c3ccsc3)cc(=O)[nH]2)CC1,-80*
COc1ccc(C2CCCN2C(=O)c2cc(C(C)C)on2)cc1OC (configuration not stated),-1
COc1ccc(CC(=O)NCCc2csc(-c3ccc(F)cc3)n2)cc1OC,46
Cc1ccc(C(CNC(=O)c2ccc(-n3nc(C)cc3C)cc2)N2CCOCC2)cc1 (configuration not stated),-8
Cc1cnn(Cc2nc(-c3ccc(NC(=O)c4cc(C)on4)cc3)oc2C)c1,-95*
CCc1cnc(C)nc1-c1cc(NCCO)nc2[nH]ccc12,-60
O=C1Cc2c([nH]c3ccc(Br)cc23)-c2ccccc2N1,3
O=C(O)CNc1ncnc2sc3c(c12)CCC3,-1
Cc1ccc(CNC(=O)c2nc(Nc3cccc(C)c3)c3ccccc3n2)cc1,-79*
CCn1c(C)ccc(C(=O)N(C)CCSc2ccc(C)cc2)c1=O,2
CC(=O)c1ccc(-c2ccc(N)c(C(=O)c3ccccc3)c2)cc1,-85*
COC[C@H](C)n1cnc(-c2ccccc2)c1-c1cc2c(cc1OC)OCO2,-26
CCOc1ccc2nc(SCC)[nH]c2c1,54
O=C(NCc1cc(F)cc(F)c1)c1c(O)c2cccnc2n(-c2ccccc2)c1=O,-91*
COc1ccc(-c2nc(C)c(CCNC(=O)C3CCCCC3)s2)cc1,i
Cc1cc(C)nc(N2CCC(CNC(=O)c3cc(C(C)(C)C)[nH]n3)CC2)n1,-77*
COc1ccc(S(=O)(=O)N(C)Cc2nc(-c3cccc(Cl)c3)oc2C)cc1,-99*
C=CCN1C[C@H]2CN(Cc3ccccn3)CCC[C@@]2(C(=O)OCC)C1,-5
SMILES,Tg IFNy HTS
CCOC(=O)c1c(NC(=O)c2cc(-c3ccccc3)nc3ccc(C)cc23)sc(C)c1C,22
COc1cccc2cc(C(=O)Nc3cnn(Cc4cccc(F)c4)c3)c(C)nc12,2
COc1ccc(NC(=O)Cn2c(=O)cc(C(=O)N3CCCCC3)c3ccccc32)cc1Cl,2
Cc1ccc(C)c(OCC(=O)N2CC[C@@H](O)C2)c1C,1
Cc1nc(-c2ccc(F)cc2)sc1CCNC(=O)c1ccc(Cl)cc1,-58
COCC(=O)N1[C@H](C(=O)NCc2ccccc2)[C@@H](CO)[C@@H]2Cn3c(cccc3=O)[C@@H]21,7
Cc1nn(Cc2nc(-c3ccc(NC(=O)c4ccc(C#N)cc4)cc3)oc2C)c(C)c1C,184
Cc1nn(Cc2nc(-c3ccc(NC(=O)c4ccccc4F)cc3)oc2C)c(C)c1C,-69
CCCC(=O)N1CCN(C)C(=O)C(Cc2cccc(-c3cccc(OC)c3)c2)C1 (configuration not stated),0
COc1ccc(C(=O)N(Cc2ccc(Cl)cc2)C2(C(=O)NCc3ccccc3)CCN(C(C)=O)CC2)cc1,114
Cc1ccc(F)cc1NC(=O)c1c(O)c2cccnc2n(-c2cccc(F)c2)c1=O,-27
C/C=C/c1ccccc1[C@@H]1[C@@H](CO)N(C(=O)c2cccnc2)[C@H]1C#N,-45
O=C(c1ccco1)N1CCc2c([nH]c3ccccc23)C1c1cccnc1 (configuration not stated),-44
Cc1ccc(-c2cccc(CC3(C(=O)N(C)C)CCN(C(=O)Cn4cc(C)cn4)C3)c2)cc1 (configuration not stated),-4
Cc1nc(CCNC(=O)C2CCN(C(=O)c3ccccc3Cl)CC2)cs1,29
Cc1cccc(NC(=O)N2CCC(c3nc(C(=O)N4CCCC4)c(C)o3)CC2)c1,-19
CCCn1cc(S(=O)(=O)N2CCN(Cc3csc(C)n3)CC2)c(C)n1,3
Cc1cc(C(=O)NCC2CC(=O)N(C3CCCC3)C2)n[nH]1 (configuration not stated),0
Cc1cccc(S(=O)(=O)N2CCCC3(CCCN3S(C)(=O)=O)C2)c1 (configuration not stated),-3
COc1ccccc1-n1cc(-c2ccnc(NCCc3cnccn3)n2)cn1,-28
O=C(NCCCN1CCCCC1)c1csc(-c2ccc(N3CCCC3)nc2)n1,16
Cc1ccc(NC(=O)CN2C(=O)CCc3cc(S(=O)(=O)N4CCC(C)CC4)ccc32)cc1N(C)C,149
CCS(=O)(=O)N1CCOCC2(CN(c3cnn(C)c3)C(=O)CO2)C1 (configuration not stated),5
O=C(c1cc2cccnc2n(Cc2ccccc2F)c1=O)N1CCc2ccccc21,11
CC(C)N1c2ccccc2C(c2ccc(F)cc2)C1/C=C/C(O)CC(O)CC(=O)O (configuration not stated),-62
CN(C)CC/C=C1/c2ccccc2COc2ccccc21,16
Cc1cc(C)c(NC(=O)c2nc(Nc3ccccc3)c3ccccc3n2)c(C)c1,-78*
